In PubChem BioAssay (NCATS):
Inconclusive results are not listed. Where a call stands in place of a potency, no number is given. Calls of active or inactive are those of the source. Calls follow the shape of the dose curve; as a rule, active = well fitted inhibition curve with a large enough effect; inconclusive = small, poorly fitted or top-dose-only effect; inactive = no such curve, though single readings can be large or run the other way.

Test: qHTS for Inhibitors of the Aldehyde Dehydrogenase Family (ALDH1A2, ALDH1A3, ALDH2, ALDH3A1) (AID 2061307); also: nearly all actives have a fitted effect of over 50% in size; as to potency: test system not described further here
Settings: ALDH inhibition qHTS; series mostly up to 50.3 µM
Potency is read from the fitted curve at half-maximal effect.

| Compound | Potency |
| --- | --- |
| COc1cc2ccccc2cc1C(=O)NC(=S)Nc1cccc(C(=O)O)c1 | 4.49 µM (active) |
| O=C(NCc1ccccc1Cl)c1ccc(-c2nn[nH]n2)cc1 | inactive |
| Nc1ccc(Cn2ccc3c4c(N)nc(N)nc4ccc32)cc1 | inactive |
| CCOc1ccc(CNc2ccc3ccccc3c2)cc1 | 2.83 µM (active) |
| COc1ccc(-n2ncc3c2CCCC3NC(=O)CN(C)C)cc1 (stereo not drawn) | inactive |
| O=C1CCc2ccc(NC(=O)c3ccn(-c4ccccc4F)n3)cc2N1 | inactive |
| O=C(Nc1ccc(C(=O)N2CCCC2)cc1)c1ccccc1F | 10.7 µM (active) |
| CCn1nc(C)c(CNc2ccc(S(N)(=O)=O)cc2C#N)c1C | inactive |
| C[S+](=O)([O-])c1ccc(-c2nnc3ccc(C(=O)NCCc4ccccc4F)cn23)cc1 | inactive |
| Cc1c(P(=S)(c2ccccc2)c2ccccc2)[n+]2ccccc2n1C/C=C/c1cccc(Br)c1 | 3.16 µM (active) |
| N#Cc1nc(-c2cccc3ccccc23)oc1NCCC1CNC1 | 15.8 µM (active) |
| COCCCNC(=O)c1cc2cc(S(=O)(=O)N(C)C)ccc2n1C | inactive |
| Oc1[nH]c2ccccc2c1N=NC(=S)Nc1cccnc1 | inactive |
| O=C(O)c1ccnc(-n2cc(Br)cn2)c1 | inactive |
| Cc1nn(-c2ccc(C(F)(F)F)cn2)c(C)c1CC(=O)Nc1ccc(C(N)=O)cc1 | inactive |
| CCOC(=O)Cc1ccc(NC(=O)n2ncc3cc(Cl)ccc32)cc1 | inactive |
| COc1ccc(Cl)cc1NC(=O)c1nn(-c2ccc(C)cc2)c(=O)n(C)c1=O | inactive |
| Oc1ccccc1NCC(O)Cn1ccc2ccccc21 (stereo not drawn) | inactive |
| COc1ccc2nc(-c3cnn(Cc4ccccc4)c3)sc2c1 | inactive |

| Compound | Potency |
| --- | --- |
| COc1ccc(OC)c(NC(=O)c2cc3cccc(OC)c3oc2=O)c1 | inactive |
| CCOc1ccc2[nH]c(=O)c(CN(Cc3nnnn3Cc3ccco3)C3CCCCC3)cc2c1 | 0.896 µM (active) |
| N[C@H](Cc1cscn1)C(=O)Nc1cccc(-c2nn3c(=O)cc(N4CCNCC4)nc3s2)c1 | inactive |
| Cc1csc(-c2cccc(C(=O)Nc3ccc(F)c(F)c3F)c2)n1 | inactive |
| C#CCOC(=O)NCCCC[C@H](N)C(=O)O | inactive |
| CC(=O)Nc1cccc(C(=O)Nc2nc(-c3ccc4c(c3)CCC(=O)N4)cs2)c1 | inactive |
| CCOc1ccc(C(=O)NCc2nc(-c3ccc(Cl)cc3)no2)cc1OCC | inactive |
| O=C(Nc1ncc(Cc2ccc(C(F)(F)F)cc2)s1)C1CCC(c2ccccc2)CC1 (stereo not drawn) | inactive |
| O=C(CSc1nnc(-c2ccccn2)o1)Nc1ccc2c(c1)OCCO2 | 11.3 µM (active) |
| N[C@H](CCC(=O)Nc1cccc(-c2nn3c(=O)cc(N4CCNCC4)nc3s2)c1)C(=O)O | inactive |
| CCc1cccc(C)c1Nc1c(-c2ccc(N(C)C)cc2)nc2ncccn12 | inactive |
| CC(=O)Nc1ccc(NC(=O)c2sc(COc3ccc(F)cc3)nc2C)cc1 | inactive |
| COc1ccc(NC(=O)c2cc(C3CC3)nc3c2c(C)nn3-c2ccccc2)cc1OC | inactive |
| CCOC(=O)COc1ccc2c(c1)c(C(=O)c1ccccc1)c(C)n2-c1ccc(OC)cc1 | inactive |
| O=C(N/N=C/c1ccc(Sc2cccc3cccnc23)o1)c1cccc(F)c1 | 7.12 µM (active) |
| O=C(Nc1nnc(-c2ccccn2)o1)c1ccc(Cl)cc1Cl | 12.7 µM (active) |
| O=C(N/N=C/c1ccc(Sc2ccccn2)s1)c1cccc(F)c1 | 15.9 µM (active) |
| CCOc1ccc(NC(=O)Cn2c(=O)n(-c3ccccc3)c(=O)c3ccc(C(=O)NCc4ccc5c(c4)OCO5)cc32)cc1 | inactive |
| Cc1cccn2c(=O)c(C(=O)NCc3cccc(F)c3)cnc12 | inactive |
